Measured values taken from PubChem BioAssay (NCI).
This is part of a sample that, as a whole, favours compounds with a hit. Of some 83,000 tested, about 20% had one in any assay.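 Interpretation: 100, growth as untreated; towards 0, rising growth inhibition; 0, no net growth; 0 to -100, cell death. Compounds scoring below 10 were considered active.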 Calls of active or inactive are those of the source.

How the values were obtained:
Assay in all cases: NCI-60 one-dose screen, 48 h (100 = growth as untreated, 0 = no growth, -100 = all killed)
Settings in all cases: 10 µM unless noted
SR leukemia = system: SR leukemia
RPMI-8226 leukemia = system: RPMI-8226 leukemia
OVCAR-8 ovarian = system: OVCAR-8 ovarian
OVCAR-5 ovarian = system: OVCAR-5 ovarian
OVCAR-4 ovarian = system: OVCAR-4 ovarian
SK-OV-3 ovarian = system: SK-OV-3 ovarian
IGROV1 ovarian = system: IGROV1 ovarian
OVCAR-3 ovarian = system: OVCAR-3 ovarian
HS 578T breast = system: HS 578T breast
NCI/ADR-RES ovarian = system: NCI/ADR-RES ovarian
T-47D breast = system: T-47D breast
MDA-MB-435 melanoma = system: MDA-MB-435 melanoma
SW-620 colon = system: SW-620 colon
MCF7 breast = system: MCF7 breast
HCT-116 colon = system: HCT-116 colon
HCC-2998 colon = system: HCC-2998 colon
KM12 colon = system: KM12 colon
BT-549 breast = system: BT-549 breast

Measured: growth

N#Cc1cnc2ccc(-c3cnc4[nH]ncc4c3)cc2c1N1CCc2cc(F)c(Cl)cc21
inactive: OVCAR-8 ovarian 19.2% | OVCAR-5 ovarian 19.5% | OVCAR-4 ovarian 15.3% | SW-620 colon 17.9% | KM12 colon 14%
active: SR leukemia 8.41% | RPMI-8226 leukemia -1.79% | SK-OV-3 ovarian 4.24% | IGROV1 ovarian -31% | OVCAR-3 ovarian -5.18% | HS 578T breast -42% | NCI/ADR-RES ovarian 8.51% | T-47D breast -2.57% | MDA-MB-435 melanoma -10.2% | MCF7 breast -2.16% | HCT-116 colon 8.48% | HCC-2998 colon -11.8%

C#Cc1nc(C(=O)NCCC(=O)Nc2ccc(NC(=O)c3ccc(/C=C/C(=O)c4nccn4C)cc3)cc2)cs1
inactive: OVCAR-8 ovarian 22.3% | OVCAR-5 ovarian 50.9% | OVCAR-4 ovarian 61.8% | SK-OV-3 ovarian 86.3% | NCI/ADR-RES ovarian 49.2% | T-47D breast 49.3% | BT-549 breast 54.3% | MDA-MB-435 melanoma 27% | SW-620 colon 15.7% | HCC-2998 colon 93.5%
active: SR leukemia 0.901% | RPMI-8226 leukemia -33% | IGROV1 ovarian -25.5% | OVCAR-3 ovarian -11.5% | MCF7 breast 8.54% | HCT-116 colon -33.1% | KM12 colon 9.96%

O=S(=O)(NCCCNc1nccc(-c2[nH]c(-c3ccccc3)nc2-c2ccc(Cl)c(O)c2)n1)c1ccc(Br)cc1
active: MDA-MB-435 melanoma 2.09%
inactive: SR leukemia 15.3% | RPMI-8226 leukemia 22.1% | OVCAR-8 ovarian 33.3% | OVCAR-5 ovarian 72.2% | OVCAR-4 ovarian 46.6% | SK-OV-3 ovarian 68.4% | IGROV1 ovarian 36.8% | OVCAR-3 ovarian 24.1% | NCI/ADR-RES ovarian 42.6% | T-47D breast 30% | BT-549 breast 40.3% | SW-620 colon 55.8% | MCF7 breast 19.5% | HCT-116 colon 14.5% | HCC-2998 colon 47.2% | KM12 colon 22%

NC(N)=Nc1ccc(Oc2cccc(Nc3ccc(Br)c(C(F)(F)F)c3)c2)cn1
inactive: SK-OV-3 ovarian 32.2% | NCI/ADR-RES ovarian 55.7% | T-47D breast 12.9%
active: SR leukemia -50.7% | RPMI-8226 leukemia -40% | OVCAR-8 ovarian -60.6% | OVCAR-5 ovarian -56.6% | OVCAR-4 ovarian -75.2% | IGROV1 ovarian -74.7% | OVCAR-3 ovarian -94.3% | BT-549 breast -2.65% | MDA-MB-435 melanoma -89.1% | SW-620 colon -79% | MCF7 breast -56.8% | HCT-116 colon -64.8% | HCC-2998 colon -85.6% | KM12 colon -72.5%

CN1CCN(Cc2ccc(NC(=O)c3cncc(C#Cc4cnc5ccc(OCC(C)(C)O)nn45)c3)cc2C(F)(F)F)CC1
inactive: NCI/ADR-RES ovarian 33.9%
active: SR leukemia -7.52% | RPMI-8226 leukemia -27.6% | OVCAR-8 ovarian 6.58% | OVCAR-5 ovarian -3.05% | OVCAR-4 ovarian -2.05% | SK-OV-3 ovarian -13.3% | IGROV1 ovarian -17.3% | OVCAR-3 ovarian -56.5% | T-47D breast -17.6% | BT-549 breast -20.1% | MDA-MB-435 melanoma -86.8% | SW-620 colon -16.1% | MCF7 breast -66.3% | HCT-116 colon -51% | HCC-2998 colon -34.3% | KM12 colon 1.72%

CS(=O)(=O)Nc1cc(-c2ccc3ncc(C#N)c(NCc4ccccc4)c3c2)cnc1Cl
inactive: NCI/ADR-RES ovarian 24.5%
active: SR leukemia -18.9% | RPMI-8226 leukemia -35.3% | OVCAR-8 ovarian 7.32% | OVCAR-5 ovarian 3.75% | OVCAR-4 ovarian -6.69% | SK-OV-3 ovarian -15% | IGROV1 ovarian -17.4% | OVCAR-3 ovarian -5.17% | HS 578T breast -21.2% | T-47D breast 0.176% | MDA-MB-435 melanoma -6.33% | SW-620 colon 4.13% | MCF7 breast 6.39% | HCT-116 colon 4.12% | HCC-2998 colon 4.93% | KM12 colon 8.53%

C=C(C=O)[C@@H]1CC[C@]2(C)[C@H](CC=C3[C@H]4[C@@H](C)[C@H](C)CC[C@]4(C(=O)OC)CC[C@]32C)[C@@]1(C)CCC#N
active: SR leukemia 0.262% | RPMI-8226 leukemia -11.9% | OVCAR-5 ovarian 2.05% | IGROV1 ovarian -2.63% | OVCAR-3 ovarian -58.2% | NCI/ADR-RES ovarian 8.1% | MDA-MB-435 melanoma -7.24% | SW-620 colon 0.12% | MCF7 breast -20.1% | HCT-116 colon -57.8% | HCC-2998 colon -48.8% | KM12 colon -4.32%
inactive: OVCAR-8 ovarian 20.1% | OVCAR-4 ovarian 20.1% | SK-OV-3 ovarian 69.7% | T-47D breast 22.4% | BT-549 breast 12%

Oc1cccc2ccc(-c3nnc(SCc4ccc(O)c5ncccc45)n3-c3ccccc3)nc12
active: OVCAR-8 ovarian 6.56% | NCI/ADR-RES ovarian 7.68% | T-47D breast 9.55% | MCF7 breast 6.09%
inactive: SR leukemia 31.2% | RPMI-8226 leukemia 15.6% | OVCAR-5 ovarian 47.8% | OVCAR-4 ovarian 16.8% | SK-OV-3 ovarian 12.1% | IGROV1 ovarian 11.2% | OVCAR-3 ovarian 28.3% | BT-549 breast 26.1% | MDA-MB-435 melanoma 17% | SW-620 colon 16.4% | HCT-116 colon 10.5% | HCC-2998 colon 28.2% | KM12 colon 10.9%

C=CC(=O)N1CC=C(c2cc3c(N[C@H](C)c4ccccc4)ncnc3[nH]2)CC1
active: IGROV1 ovarian 6.95%
inactive: SR leukemia 66.7% | RPMI-8226 leukemia 85.8% | OVCAR-8 ovarian 85.8% | OVCAR-5 ovarian 37.5% | OVCAR-4 ovarian 71.9% | SK-OV-3 ovarian 47.4% | OVCAR-3 ovarian 70.3% | HS 578T breast 39.9% | NCI/ADR-RES ovarian 89.5% | T-47D breast 71.6% | SW-620 colon 87% | MCF7 breast 75.5% | HCT-116 colon 86.1% | HCC-2998 colon 89.6% | KM12 colon 98.9%

C=C(C)[C@@H]1CC[C@]2(COCCCNCCC#N)CC[C@]3(C)[C@H](CC[C@@H]4[C@@]5(C)CC[C@H](OCCCNCCC#N)C(C)(C)[C@@H]5CC[C@]43C)[C@@H]12
active: SR leukemia -18.4%
inactive: RPMI-8226 leukemia 34% | OVCAR-8 ovarian 66.6% | OVCAR-5 ovarian 83.7% | OVCAR-4 ovarian 23.9% | SK-OV-3 ovarian 97.8% | IGROV1 ovarian 72.1% | OVCAR-3 ovarian 71% | HS 578T breast 72.6% | NCI/ADR-RES ovarian 37.3% | T-47D breast 53.3% | MDA-MB-435 melanoma 56.4% | SW-620 colon 64.7% | MCF7 breast 32.5% | HCT-116 colon 24.7% | HCC-2998 colon 31.8% | KM12 colon 64.4%

C=C=COc1cccc(/C(N)=N/C(N)=N/c2nc3ccccc3s2)c1
inactive: RPMI-8226 leukemia 106% | OVCAR-8 ovarian 62.8% | OVCAR-5 ovarian 83.4% | OVCAR-4 ovarian 89.4% | SK-OV-3 ovarian 102% | IGROV1 ovarian 57.7% | OVCAR-3 ovarian 100% | NCI/ADR-RES ovarian 88.5% | T-47D breast 63.1% | BT-549 breast 56% | MDA-MB-435 melanoma 77.8% | SW-620 colon 94.9% | MCF7 breast 93.1% | HCT-116 colon 25.1% | HCC-2998 colon 102% | KM12 colon 71.1%
active: SR leukemia 6.37%

COc1ccc(-n2c(SCc3n[nH]c(=S)o3)nc3ccc(Cl)cc3c2=O)cc1
inactive: SR leukemia 103% | RPMI-8226 leukemia 101% | OVCAR-8 ovarian 101% | OVCAR-5 ovarian 89.7% | OVCAR-4 ovarian 99.3% | SK-OV-3 ovarian 97.7% | IGROV1 ovarian 95.8% | HS 578T breast 93.9% | NCI/ADR-RES ovarian 99.4% | T-47D breast 97.6% | BT-549 breast 115% | MDA-MB-435 melanoma 94.8% | SW-620 colon 97.8% | MCF7 breast 90.6% | HCT-116 colon 104% | HCC-2998 colon 101% | KM12 colon 98.6%

N#Cc1cccc(NC(=O)c2cc(-c3ccc(F)cc3F)ccc2O)c1
active: RPMI-8226 leukemia -8.42% | OVCAR-4 ovarian 8.85% | SK-OV-3 ovarian 5.89% | OVCAR-3 ovarian 9.74% | NCI/ADR-RES ovarian 4.64% | T-47D breast 7.54% | BT-549 breast -0.215% | MDA-MB-435 melanoma 2.73% | MCF7 breast 2.47% | HCT-116 colon 5.45% | KM12 colon 2.94%
inactive: SR leukemia 27.3% | OVCAR-8 ovarian 10.8% | OVCAR-5 ovarian 14.6% | IGROV1 ovarian 13.2% | SW-620 colon 13.4%

CCOC(=O)c1c(Nc2ccccc2)nn2c(-c3cccs3)ccnc12
inactive: SR leukemia 63.5% | RPMI-8226 leukemia 66.2% | OVCAR-8 ovarian 92.2% | OVCAR-5 ovarian 90.3% | OVCAR-4 ovarian 91.7% | SK-OV-3 ovarian 83.2% | IGROV1 ovarian 91.3% | HS 578T breast 90.2% | NCI/ADR-RES ovarian 87.4% | T-47D breast 79.2% | BT-549 breast 109% | MDA-MB-435 melanoma 87.5% | SW-620 colon 88.7% | MCF7 breast 90.5% | HCT-116 colon 78% | HCC-2998 colon 100% | KM12 colon 82.1%

CCNC(=O)N1CCc2cc(OC)c(OCCc3ccc(OC)cc3)cc2C1c1ccc([N+](=O)[O-])cc1C (configuration not stated)
active: SR leukemia 8.11% | HS 578T breast 0.838% | HCT-116 colon 8.8%
inactive: RPMI-8226 leukemia 20.7% | OVCAR-8 ovarian 29.1% | OVCAR-5 ovarian 40.4% | OVCAR-4 ovarian 54% | SK-OV-3 ovarian 51.4% | IGROV1 ovarian 24.9% | NCI/ADR-RES ovarian 12.2% | T-47D breast 53% | BT-549 breast 20.1% | MDA-MB-435 melanoma 14.5% | SW-620 colon 23.8% | MCF7 breast 18.4% | HCC-2998 colon 14.5% | KM12 colon 18.6%

Cc1cc(C)cc(C(=O)Nc2cccc(C#Cc3cccc4[nH]nc(N)c34)c2)c1
inactive: RPMI-8226 leukemia 47.4% | OVCAR-8 ovarian 53.3% | OVCAR-5 ovarian 73.9% | OVCAR-4 ovarian 80.7% | SK-OV-3 ovarian 95.7% | IGROV1 ovarian 64.6% | HS 578T breast 75.7% | NCI/ADR-RES ovarian 59.8% | T-47D breast 39.4% | BT-549 breast 115% | SW-620 colon 38.6% | MCF7 breast 38.1% | HCT-116 colon 43.2% | HCC-2998 colon 57.7% | KM12 colon 12.6%
active: SR leukemia 4.43% | MDA-MB-435 melanoma 2.35%

Nc1nc(-c2cccc([N+](=O)[O-])c2)c(N=Nc2ccc(Br)cc2)s1
active: OVCAR-8 ovarian -28.7% | OVCAR-5 ovarian -12.1% | OVCAR-4 ovarian -33.2% | SK-OV-3 ovarian -83.7% | IGROV1 ovarian -13.3% | HS 578T breast 0.349% | NCI/ADR-RES ovarian -21.7% | T-47D breast -26.9% | BT-549 breast -29.6% | MDA-MB-435 melanoma 0.572% | SW-620 colon -34.5% | MCF7 breast 7.63% | HCT-116 colon -76.6% | HCC-2998 colon -31.6%
inactive: SR leukemia 50.7% | RPMI-8226 leukemia 15% | KM12 colon 15.4%
